Results reported in PubChem BioAssay (NCATS).
Records with an inconclusive call do not appear. Calls of active or inactive are those of the source. Calls follow the shape of the dose curve; as a rule, active = well fitted curve in the direction sought with a large enough effect; inconclusive = small, poorly fitted or top-dose-only effect, or another doubt; inactive = no such curve, though single readings can be large; an effect the other way counts as inactive or inconclusive.

Assays:
[1] = qHTS of pediatric cancer cell lines to identify multiple opportunities for drug repurposing: Primary screen for U-2 OS cells (AID 1347096); also: nearly all actives have a fitted effect of over 50% in size; also: potency is read from the fitted curve at half-maximal effect
Procedure, shortened: (§1)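 Viability after 48 h compound treatment at 37C, 500-1,000 cells/well, read as ATP luminescence with CellTiter-Glo. Primary screens used 11-point (MIPE, 0.78 nM-46 µM) or 8-point (NPC, 0.59 nM-46 µM) final concentrations; follow-up screens used 11-point dilutions.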

[2] = qHTS of pediatric cancer cell lines to identify multiple opportunities for drug repurposing: Primary screen for Saos-2 cells (AID 1347097); also: nearly all actives have a fitted effect of over 40% in size; also: potency is read from the fitted curve at half-maximal effect
Procedure, shortened: (§2)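 ATP-based luminescence (CellTiter-Glo) quantifies viability after a 48-hour exposure. Compounds are dosed across 8 or 11 final concentrations; DMSO and 2.3 µM bortezomib serve as controls.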

[3] = qHTS of pediatric cancer cell lines to identify multiple opportunities for drug repurposing: Primary screen for NB1643 cells (AID 1347099); also: nearly all actives have a fitted effect of over 50% in size; also: potency is read from the fitted curve at half-maximal effect
Procedure, shortened: as §2

[4] = qHTS of pediatric cancer cell lines to identify multiple opportunities for drug repurposing: Primary screen for LAN-5 cells (AID 1347100); also: potency is read from the fitted curve at half-maximal effect
Procedure, shortened: as §1

[5] = qHTS of pediatric cancer cell lines to identify multiple opportunities for drug repurposing: Primary screen for BT-12 cells (AID 1347101); also: nearly all actives have a fitted effect of over 25% in size; also: potency is read from the fitted curve at half-maximal effect
Procedure, shortened: (§3)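 Cells (500-1,000/well) rested 5 h, then received compounds for 48 h; metabolically active cells were measured by CellTiter-Glo luminescence. Final concentrations spanned up to 46 µM (MIPE, 11-point) or 0.59 nM-46 µM (NPC, 8-point) in primary screens, 11-point in follow-ups.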

[6] = qHTS of pediatric cancer cell lines to identify multiple opportunities for drug repurposing: Primary screen for Rh18 cells (AID 1347102); also: nearly all actives have a fitted effect of over 65% in size; also: potency is read from the fitted curve at half-maximal effect
Procedure, shortened: as §1

[7] = qHTS of pediatric cancer cell lines to identify multiple opportunities for drug repurposing: Primary screen for OHS-50 cells (AID 1347103); also: nearly all actives have a fitted effect of over 40% in size; also: potency is read from the fitted curve at half-maximal effect
Procedure, shortened: as §3

[8] = qHTS of pediatric cancer cell lines to identify multiple opportunities for drug repurposing: Primary screen for RD cells (AID 1347104); also: nearly all actives have a fitted effect of over 55% in size; also: potency is read from the fitted curve at half-maximal effect
Procedure, shortened: as §2

[9] = qHTS of pediatric cancer cell lines to identify multiple opportunities for drug repurposing: Primary screen for MG 63 (6-TG R) cells (AID 1347105); also: nearly all actives have a fitted effect of over 50% in size; also: potency is read from the fitted curve at half-maximal effect
Procedure, shortened: as §2

[10] = qHTS of pediatric cancer cell lines to identify multiple opportunities for drug repurposing: Primary screen for control Hh wild type fibroblast cells (AID 1347106);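 also: series mostly up to about 46 µM; a drop in luminescence marks cytotoxicity and a rise apparent proliferation; nearly all actives have a fitted effect of over 55% in size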
Procedure, shortened: as §1

[11] = qHTS of pediatric cancer cell lines to identify multiple opportunities for drug repurposing: Primary screen for Rh30 cells (AID 1347107); also: nearly all actives have a fitted effect of over 75% in size; also: potency is read from the fitted curve at half-maximal effect
Procedure, shortened: as §1

[12] = qHTS of pediatric cancer cell lines to identify multiple opportunities for drug repurposing: Primary screen for Rh41 cells (AID 1347108); also: nearly all actives have a fitted effect of over 70% in size; also: potency is read from the fitted curve at half-maximal effect
Procedure, shortened: as §2

[13] = qHTS of pediatric cancer cell lines to identify multiple opportunities for drug repurposing: Primary screen for SK-N-SH cells (AID 1347098); also: nearly all actives have a fitted effect of over 65% in size; also: potency is read from the fitted curve at half-maximal effect
Procedure, shortened: as §3

[14] = qHTS of pediatric cancer cell lines to identify multiple opportunities for drug repurposing: Confirmatory screen for NB1643 cells (AID 1347109); also: nearly all actives have a fitted effect of over 45% in size; also: potency is read from the fitted curve at half-maximal effect
Procedure, shortened: as §1

[15] = qHTS of pediatric cancer cell lines to identify multiple opportunities for drug repurposing: Confirmatory screen for A673 cells (AID 1347110);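 also: potency is read from the fitted curve at half-maximal effect; cells exposed to compound for 48 h before the viability read; nearly all actives have a fitted effect of over 65% in size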
Procedure, shortened: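 Concentration-response curves came straight from titrations: 11 points (0.78 nM to 46 µM) for MIPE and several concentrations (0.59 nM to 46 µM) for NPC in primary, 11 points in follow-up. Readout: ATP luminescence at 48 h.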

[16] = qHTS of pediatric cancer cell lines to identify multiple opportunities for drug repurposing: Confirmatory screen for BT-12 cells (AID 1347112); also: nearly all actives have a fitted effect of over 55% in size; also: potency is read from the fitted curve at half-maximal effect
Procedure, shortened: as §1

[17] = qHTS of pediatric cancer cell lines to identify multiple opportunities for drug repurposing: Confirmatory screen for BT-37 cells (AID 1347117); also: nearly all actives have a fitted effect of over 55% in size; also: potency is read from the fitted curve at half-maximal effect
Procedure, shortened: as §1

[18] = qHTS of pediatric cancer cell lines to identify multiple opportunities for drug repurposing: Confirmatory screen for TC32 cells (AID 1347118);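 also: potency is read from the fitted curve at half-maximal effect; cells exposed to compound for 48 h before the read; nearly all actives have a fitted effect of over 65% in size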
Procedure, shortened: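 Luminescent CellTiter-Glo read-out of metabolically active TC32 cells after 48 h compound exposure. Primary: MIPE 11-point, 0.78 nM–46 µM; NPC 8-point, 0.59 nM–46 µM. Confirmatory: 11-point dilutions.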

[19] = qHTS of pediatric cancer cell lines to identify multiple opportunities for drug repurposing: Confirmatory screen for DAOY cells (AID 1347114)
Procedure, shortened: (§4)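 Viability measured as metabolically active cells via CellTiter-Glo luminescence following 48 hours of compound exposure, 11-point dilutions in confirmatory testing. 500-1,000 cells/well plated 5 hours before dosing; controls were DMSO and 2.3 µM bortezomib.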

[20] = qHTS of pediatric cancer cell lines to identify multiple opportunities for drug repurposing: Confirmatory screen for SJ-GBM2 cells (AID 1347116); also: potency is read from the fitted curve at half-maximal effect; nearly all actives have a fitted effect of over 60% in size
Procedure, shortened: as §4

Measured: Potency

CC(=O)N(C)c1cccc(-c2ccnc3c(C(=O)c4cccs4)cnn23)c1
inactive: [1] | [2] | [3] | [4] | [5] | [6] | [7] | [8] | [9] | [10] | [11] | [12]

O=C(Oc1ccc([N+](=O)[O-])cc1)N1CCC(C(O)(c2ccc3c(c2)OCO3)c2ccc3c(c2)OCO3)CC1
inactive: [1] | [2] | [13] | [4] | [9] | [10] | [11] | [12]

O=C1C(I)=CC(=C(c2cc(I)c(O)c(I)c2)c2ccccc2C(=O)O)C=C1I
active: [15] 3.69 µM
inactive: [1] | [2] | [13] | [4] | [5] | [6] | [7] | [8] | [9] | [10] | [11] | [14] | [16] | [17]

O=S(=O)(CC1CS1)c1ccc(Oc2ccccc2)cc1 (configuration not stated)
inactive: [1] | [10]
active: [2] 18.7 µM | [13] 24.1 µM | [3] 18.7 µM | [4] 23.5 µM | [7] 30.6 µM | [12] 18.7 µM

C1=C2CCCN[C@H]2[C@@H]2C[C@H]1[C@@H]1CCCCN1C2
inactive: [1] | [2] | [13] | [4] | [5] | [6] | [7] | [9] | [10] | [11] | [12]

CCN(CC)C(=O)c1ccc(C2=CC3(CCNCC3)Oc3cccc(O)c32)cc1
inactive: [1] | [2] | [13] | [4] | [5] | [6] | [9] | [10] | [11] | [12]

CCCCCC[C@H]1C(=O)O[C@H](C)[C@H](NC(=O)c2cccc(NC=O)c2O)C(=O)O[C@@H](C)[C@@H]1OC(=O)CC(C)C
inactive: [1] | [13] | [10]
active: [2] 11.8 µM | [3] 23.5 µM | [5] 0.122 µM | [7] 0.0611 µM | [15] 13.1 µM | [18] 0.117 µM

COC1=C[C@@H]2[C@@H]3Cc4ccc(OC)c(O)c4[C@]2(CCN3C)CC1=O
active: [13] 6.07 µM | [3] 5.9 µM | [12] 3.72 µM
inactive: [1] | [2] | [5] | [6] | [7]

CC(C)[C@]12O[C@@H]1[C@@H]1O[C@]13[C@]1(O[C@H]1C[C@@H]1C4=C(CC[C@@]13C)C(=O)OC4)[C@H]2O
inactive: [3] | [4] | [10]
active: [1] 0.001 µM | [2] 1.66 µM | [5] 0.001 µM | [7] 0.001 µM | [8] 0.001 µM | [12] 52.6 µM | [15] 0.0928 µM | [16] 0.0369 µM | [19] 0.208 µM | [20] 0.0657 µM | [17] 0.0369 µM | [18] 0.0737 µM

C=CCON=C(C[C@H]1O[C@@H]2O[C@]3(C)CC[C@@H]4[C@H](C)CC[C@@H]([C@H]1C)[C@@]24OO3)[C@H]1O[C@@H]2O[C@]3(C)CC[C@H]4[C@H](C)CC[C@@H]([C@@H]1C)[C@@]24OO3
inactive: [1] | [2] | [13] | [10] | [11]
active: [3] 0.833 µM | [4] 0.469 µM | [7] 0.306 µM | [12] 0.469 µM | [14] 0.414 µM | [16] 0.261 µM | [19] 1.85 µM | [17] 0.147 µM

CC(=O)Nc1ccc(OC[C@](C)(O)C(=O)Nc2ccc([N+](=O)[O-])c(C(F)(F)F)c2)cc1
inactive: [1] | [2] | [13] | [4] | [6] | [7] | [8] | [9] | [10] | [12]

CC(=O)[O][Hg][c]1ccccc1
active: [1] 2.66 µM | [2] 0.668 µM | [13] 0.97 µM | [3] 1.19 µM | [5] 3.47 µM | [6] 2.66 µM | [7] 4.9 µM | [9] 2.66 µM | [11] 2.66 µM | [12] 1.06 µM | [14] 1.47 µM | [15] 1.04 µM | [16] 4.65 µM | [20] 1.17 µM | [17] 2.33 µM | [18] 0.827 µM

C=C1C[C@H]2[C@H]3CCC(=O)[C@@]3(C)CC[C@@H]2[C@@]2(C)C=CC(=O)C=C12
inactive: [1] | [2] | [13] | [4] | [6] | [9] | [10]
